Where “and” joins values, the source holds several entries; their conditions need not be identical. Identical values can stand only once. Some compounds were tested as several samples or in several runs, with calls that do not always agree. Calls of active or inactive are those of the source. Cut-off read from the data, not from the text of the source, unless noted: active = inhibition above about 33%; inactive = the rest.
Legend:
[1] = molecular target: Nuclear receptor coactivator 3 (Homo sapiens) (UniProt Q9Y6Q9); test: NCOA3 GAL4-fusion reporter inhibition – cell-based, luminescence, quadruplicate, confirmation (AID 588792;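 active = mean inhibition over 43.08%, the solvent-only control mean plus 3 SD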;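 note: 0% = DMSO treated cells and 100% = gossypol at 36 µM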); details: HEK293 GAL4-SRC3 luciferase reporter, at 3.6 µM, stronger effect = higher value
Nuclear receptor coactivator 3 (Homo sapiens), sequence (Q9Y6Q9 whole entry, looked up, the tested form may be a part): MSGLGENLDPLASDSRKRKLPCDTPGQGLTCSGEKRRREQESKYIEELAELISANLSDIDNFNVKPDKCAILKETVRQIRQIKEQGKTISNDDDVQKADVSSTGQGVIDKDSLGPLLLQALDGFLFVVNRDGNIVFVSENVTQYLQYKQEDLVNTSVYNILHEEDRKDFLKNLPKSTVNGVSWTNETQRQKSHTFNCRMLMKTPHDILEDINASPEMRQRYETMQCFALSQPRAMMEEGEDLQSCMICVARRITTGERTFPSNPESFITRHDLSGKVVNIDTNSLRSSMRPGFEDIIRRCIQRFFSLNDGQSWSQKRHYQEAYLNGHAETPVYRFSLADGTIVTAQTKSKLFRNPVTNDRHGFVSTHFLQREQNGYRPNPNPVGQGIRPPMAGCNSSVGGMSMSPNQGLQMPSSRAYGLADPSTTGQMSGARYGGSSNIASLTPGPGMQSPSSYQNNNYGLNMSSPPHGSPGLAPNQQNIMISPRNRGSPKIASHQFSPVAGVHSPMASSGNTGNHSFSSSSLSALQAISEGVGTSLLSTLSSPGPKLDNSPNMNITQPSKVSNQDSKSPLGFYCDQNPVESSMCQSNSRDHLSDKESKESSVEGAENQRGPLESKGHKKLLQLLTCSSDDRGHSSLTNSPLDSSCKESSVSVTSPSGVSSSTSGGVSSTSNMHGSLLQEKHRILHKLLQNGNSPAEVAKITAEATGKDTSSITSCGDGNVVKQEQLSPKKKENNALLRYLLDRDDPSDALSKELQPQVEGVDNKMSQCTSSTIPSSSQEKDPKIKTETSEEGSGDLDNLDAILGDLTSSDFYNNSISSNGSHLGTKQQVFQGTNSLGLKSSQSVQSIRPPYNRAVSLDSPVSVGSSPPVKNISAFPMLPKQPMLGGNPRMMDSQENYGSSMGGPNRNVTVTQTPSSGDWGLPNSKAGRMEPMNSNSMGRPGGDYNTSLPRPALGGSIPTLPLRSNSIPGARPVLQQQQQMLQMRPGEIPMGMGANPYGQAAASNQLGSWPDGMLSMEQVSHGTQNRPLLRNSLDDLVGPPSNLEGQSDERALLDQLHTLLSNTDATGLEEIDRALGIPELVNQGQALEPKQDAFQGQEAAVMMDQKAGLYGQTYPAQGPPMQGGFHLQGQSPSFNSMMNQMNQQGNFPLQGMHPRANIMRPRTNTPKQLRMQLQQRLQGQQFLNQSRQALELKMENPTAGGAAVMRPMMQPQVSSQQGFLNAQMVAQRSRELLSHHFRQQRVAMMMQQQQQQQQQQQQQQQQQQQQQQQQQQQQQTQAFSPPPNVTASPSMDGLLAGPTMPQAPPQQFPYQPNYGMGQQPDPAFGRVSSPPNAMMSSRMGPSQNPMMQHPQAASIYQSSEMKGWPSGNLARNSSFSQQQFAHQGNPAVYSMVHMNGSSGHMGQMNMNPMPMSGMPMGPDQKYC

[2] = system: transactivating tegument protein VP16 (Human herpesvirus 1), Gal4-VP16 luciferase reporter; test: repression of VP16-driven luciferase reporter – cell-based, luminescence, high throughput, counter-screen for SRC3 inhibitor project (AID 588794; in the data active = inhibition above about 30%); details: mammalian cells, at 3.6 µM, stronger effect = higher value
[3] = molecular target: Nuclear receptor coactivator 1 (Homo sapiens) (UniProt Q15788); test: NCOA1 GAL4-fusion reporter inhibition – cell-based, luminescence, quadruplicate, confirmation (AID 588820;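 active = mean inhibition above 46.68%, the untreated control wells mean plus 3 SD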;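 note: 0% = DMSO wells and 100% = gossypol 36 µM treated wells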); details: HEK293 GAL4-SRC1 luciferase reporter, at 3.6 µM, stronger effect = higher value
Nuclear receptor coactivator 1 (Homo sapiens), sequence (Q15788 whole entry, looked up, the tested form may be a part): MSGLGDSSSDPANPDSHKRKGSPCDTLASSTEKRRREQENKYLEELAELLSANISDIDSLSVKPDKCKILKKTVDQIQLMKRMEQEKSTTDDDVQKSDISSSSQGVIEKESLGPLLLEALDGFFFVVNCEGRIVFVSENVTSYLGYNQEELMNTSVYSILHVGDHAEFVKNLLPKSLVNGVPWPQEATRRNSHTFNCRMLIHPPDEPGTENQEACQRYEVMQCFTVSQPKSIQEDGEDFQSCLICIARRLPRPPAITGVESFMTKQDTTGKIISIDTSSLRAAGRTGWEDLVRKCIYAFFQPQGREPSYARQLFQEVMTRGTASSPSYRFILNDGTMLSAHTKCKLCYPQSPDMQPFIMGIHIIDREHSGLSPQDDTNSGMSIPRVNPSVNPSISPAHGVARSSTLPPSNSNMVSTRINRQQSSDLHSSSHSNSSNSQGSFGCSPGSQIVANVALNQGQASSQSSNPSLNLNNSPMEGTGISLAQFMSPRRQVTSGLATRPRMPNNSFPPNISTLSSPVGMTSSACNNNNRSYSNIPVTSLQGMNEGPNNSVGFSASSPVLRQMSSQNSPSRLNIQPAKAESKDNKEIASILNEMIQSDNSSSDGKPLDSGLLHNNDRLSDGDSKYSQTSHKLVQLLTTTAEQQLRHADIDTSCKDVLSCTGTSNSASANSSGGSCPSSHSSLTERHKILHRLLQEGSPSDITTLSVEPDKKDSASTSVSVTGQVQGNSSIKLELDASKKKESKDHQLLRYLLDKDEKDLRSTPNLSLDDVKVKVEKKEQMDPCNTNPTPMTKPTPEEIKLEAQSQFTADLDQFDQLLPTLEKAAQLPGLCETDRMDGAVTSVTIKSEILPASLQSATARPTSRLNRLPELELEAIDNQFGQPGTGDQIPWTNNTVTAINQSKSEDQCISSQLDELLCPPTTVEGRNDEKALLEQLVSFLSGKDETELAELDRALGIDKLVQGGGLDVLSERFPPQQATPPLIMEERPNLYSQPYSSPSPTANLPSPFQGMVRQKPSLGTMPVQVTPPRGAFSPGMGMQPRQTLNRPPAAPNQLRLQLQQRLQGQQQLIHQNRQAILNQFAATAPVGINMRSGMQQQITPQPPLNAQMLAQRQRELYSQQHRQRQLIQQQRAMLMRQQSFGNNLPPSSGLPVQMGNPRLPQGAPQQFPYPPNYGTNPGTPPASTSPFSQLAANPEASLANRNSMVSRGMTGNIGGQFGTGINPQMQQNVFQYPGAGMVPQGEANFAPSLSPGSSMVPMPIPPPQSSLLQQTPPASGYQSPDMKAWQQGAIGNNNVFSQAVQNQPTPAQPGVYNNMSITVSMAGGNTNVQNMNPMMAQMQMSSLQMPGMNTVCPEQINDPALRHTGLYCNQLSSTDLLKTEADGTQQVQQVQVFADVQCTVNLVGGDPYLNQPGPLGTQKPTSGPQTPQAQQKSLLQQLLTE

[4] = repression of VP16-driven luciferase reporter – cell-based, luminescence, high throughput, counter-screen for SRC1 inhibitor project (AID 588824; in the data active = inhibition above about 25%); details: cell-based VP16 transactivation luciferase luminescence; at 3.6 µM; stronger effect = higher value
[5] = StAR promoter reporter inhibitors, counter-screen for LRH-1 inverse agonist project, cell-based, luminescence, high throughput (AID 651611; in the data active = inhibition above about 28%); details: StAR promoter luciferase reporter counterscreen, at 3.6 µM, stronger effect = higher value
[6] = molecular target: Nuclear receptor subfamily 5 group A member 2 (Homo sapiens) (UniProt O00482); test: NR5A2 activity suppression in reporter cells – cell-based, luminescence, confirmation (AID 651613; in the data active = inhibition above about 42%;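 note: HEK293T cells co-transfected with LRH-1 and StAR promoter luciferase reporter; 0% = vehicle wells and 100% = parental cells lacking receptor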); details: cell-based LRH-1 luciferase reporter, inverse agonism; at 3.6 µM; stronger effect = higher value
Nuclear receptor subfamily 5 group A member 2 (Homo sapiens), sequence (O00482 whole entry, looked up): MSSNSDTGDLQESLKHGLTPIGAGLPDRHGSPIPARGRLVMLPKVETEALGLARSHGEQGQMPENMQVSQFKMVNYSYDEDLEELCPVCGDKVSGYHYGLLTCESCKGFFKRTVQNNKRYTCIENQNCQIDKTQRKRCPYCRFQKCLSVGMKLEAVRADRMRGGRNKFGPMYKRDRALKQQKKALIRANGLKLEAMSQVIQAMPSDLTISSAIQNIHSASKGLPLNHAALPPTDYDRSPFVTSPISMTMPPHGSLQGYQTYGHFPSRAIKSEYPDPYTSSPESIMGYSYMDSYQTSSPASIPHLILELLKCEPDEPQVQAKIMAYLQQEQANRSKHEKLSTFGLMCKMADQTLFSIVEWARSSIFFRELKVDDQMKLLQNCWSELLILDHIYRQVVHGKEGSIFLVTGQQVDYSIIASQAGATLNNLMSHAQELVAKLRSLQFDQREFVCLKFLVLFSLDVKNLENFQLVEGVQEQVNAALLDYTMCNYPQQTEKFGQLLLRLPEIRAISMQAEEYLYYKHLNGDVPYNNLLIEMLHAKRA

[7] = molecular target: Steroidogenic factor 1 (Homo sapiens) (UniProt Q13285); test: inverse agonism at SF1 nuclear receptor – cell-based, luminescence, high throughput, counter-screen for LRH-1 inverse agonist project (AID 651614; in the data active = inhibition above about 44%;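 note: cells cotransfected with StAR promoter reporter and SF1 expression vector; 0% = vehicle on cells with receptor and 100% = vehicle on cells lacking receptor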); details: cell-based SF1 luciferase reporter, at 3.6 µM, stronger effect = higher value
Steroidogenic factor 1 (Homo sapiens), sequence (Q13285 whole entry, looked up, the tested form may be a part): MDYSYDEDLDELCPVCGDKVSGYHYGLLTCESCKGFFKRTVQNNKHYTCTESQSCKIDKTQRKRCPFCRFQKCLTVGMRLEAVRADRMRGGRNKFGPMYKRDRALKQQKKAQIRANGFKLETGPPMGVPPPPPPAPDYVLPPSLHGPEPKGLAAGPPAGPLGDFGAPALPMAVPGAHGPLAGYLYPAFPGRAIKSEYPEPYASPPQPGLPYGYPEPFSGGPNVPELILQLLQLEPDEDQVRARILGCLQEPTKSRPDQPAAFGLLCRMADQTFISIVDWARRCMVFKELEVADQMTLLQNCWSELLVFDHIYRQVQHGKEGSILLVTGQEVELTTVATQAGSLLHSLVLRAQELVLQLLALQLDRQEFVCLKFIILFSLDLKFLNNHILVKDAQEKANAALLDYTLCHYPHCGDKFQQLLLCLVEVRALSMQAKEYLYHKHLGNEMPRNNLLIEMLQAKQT

[8] = compounds suppressing VP16-driven luciferase signal – cell-based, luminescence, high throughput, counter-screen for LRH-1 inverse agonist project (AID 651615); details: Gal4-VP16 luciferase reporter cells, at 3.6 µM, stronger effect = higher value

Measured: inhibition

CCC[N+]1(CC#CCC(c2ccccc2)c2ccccc2)CCCCC1
active: [2] 40.3% | [4] 53.2% | [6] 104% | [7] 67.9% | [8] 73.6%
inactive: [1] 28.8% | [3] 21.4% | [5] 24.2%

N=C1C=CC(=C(c2ccc(N)cc2)c2ccc(N)cc2)C=C1
active: [1] 56.2% | [2] 60% | [4] 45.9% | [5] 54.9% | [6] 110% | [7] 85.2% | [8] 88.5%
inactive: [3] 45.2%

CN(Cc1ccccc1)C1=CC(=[N+]2CCCC2)CC(C)(C)C1
inactive: [3] 7.51%
active: [1] 64.6% | [2] 67.9% | [4] 63.1% | [5] 44.2% | [6] 109% | [7] 79.9% | [8] 89.6%

COc1ccccc1-n1c(-c2ccccc2)c[n+]2c1CCc1ccccc1-2
active: [2] 72.8% and 57.1% | [4] 73.8% and 53.7% | [5] 58.2% and 36.6% | [6] 96.8% and 84.2% | [7] 84.2% and 76% | [8] 83.9% and 70.9%
47.9% (active) and 39.9% (inactive): [1]
inactive: [3] 39.1% and 29.1%

COc1cccc(/C=N/NC(=O)c2c(C)nc3ccc(Cl)cn23)c1O
active: [1] 79.3% | [2] 78.5% | [3] 75.2% | [4] 73.9% | [5] 86.7% | [6] 102% | [7] 88.4% | [8] 83.5%

COc1cc(NS(C)(=O)=O)ccc1Nc1c2ccccc2nc2ccccc12
active: [1] 63.6% | [3] 61.1% | [5] 46.6% | [6] 108% | [7] 52% | [8] 78.8%
inactive: [2] -6.87% | [4] -3.17%

COc1ccc(CCNc2ncnc3c2oc2ccccc23)cc1OC
active: [2] 34.9% | [4] 32.5% | [5] 34.5% | [6] 51.8% | [7] 58.1% | [8] 55.6%
inactive: [1] 15.8% | [3] 2.85%

CCC(=O)Nc1cccc(C(=O)/C=C/c2cc(Br)ccc2OC)c1
active: [1] 70.8% | [2] 62.1% | [3] 60.6% | [4] 59.4% | [5] 81.2% | [6] 105% | [7] 94.1% | [8] 82.9%

Cc1cccn2c(=O)c3cc(C(=O)NCCN4CCOCC4)c(=N)n(Cc4ccc(F)cc4)c3nc12
active: [2] 41.6% | [4] 28.3% | [5] 45.4% | [6] 73.9% | [7] 61.6% | [8] 60.1%
inactive: [1] 36.9% | [3] 44.4%

Cc1cc(C)nc(NC(=O)c2ccc(COc3ccccc3Cl)cc2)c1
inactive: [1] 36.6% | [3] 25.2%
active: [2] 45.3% | [4] 42.7% | [5] 38.9% | [6] 65.1% | [7] 67.1% | [8] 57.7%

COc1cccc(/C=N/NC(=O)c2ccc(-c3ccccc3)cc2)c1O
inactive: [1] 28.9% | [3] 37.3% | [7] 36.4%
active: [2] 39.8% | [4] 40.6% | [5] 48.9% | [6] 81% | [8] 80.1%

CCC(C)n1ncn(-c2ccc(N3CCN(c4ccc(O)cc4)CC3)cc2)c1=O (stereo not given)
inactive: [1] 32.4% | [3] 20.6%
active: [2] 51.9% | [4] 54.8% | [5] 63.1% | [6] 76.7% | [7] 70.8% | [8] 73.1%

CCCC(=O)NC(c1ccc(C)cc1)c1ccc2cccnc2c1O (stereo not given)
active: [1] 73.8% | [2] 61.9% | [3] 61.4% | [4] 79% | [5] 86.1% | [6] 103% | [7] 90.8% | [8] 83.1%

CCOC(=O)c1cc2c(=Cc3ccc(N(C)C)cc3)c3ccccc3n2[n+]1C
inactive: [3] 22.9%
active: [1] 46.2% | [2] 63.4% | [4] 59.5% | [5] 49.3% | [6] 105% | [7] 85.7% | [8] 90.4%

Cc1ccc2[nH]cc(/C=C/c3cc[n+](C)cc3)c2c1
inactive: [1] 40.1% | [3] 14.5%
active: [2] 52.6% | [4] 59.7% | [5] 42.2% | [6] 84% | [7] 75.5% | [8] 70.5%

From PubChem BioAssay
